Test results as given in PMC4336329 (PLoS ONE, 2015).
Hit rate of the full screen: of about 310,000 compounds, about 14,000 (4.5%) showed an effect of 50% or more. The effect is printed as a negative number. Only a selection was taken, and strong results are over-represented in it overall.

target: human ether-à-go-go-related gene (hERG) potassium channel (human, UniProt Q12809); assay: primary screen, population patch clamp on CHO cells stably expressing hERG; higher = less effect of the substance
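Also: peak tail current of the secondary pulse compared with the same well before compound.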

Chain of human ether-à-go-go-related gene (hERG) potassium channel (Q12809 whole entry, looked up): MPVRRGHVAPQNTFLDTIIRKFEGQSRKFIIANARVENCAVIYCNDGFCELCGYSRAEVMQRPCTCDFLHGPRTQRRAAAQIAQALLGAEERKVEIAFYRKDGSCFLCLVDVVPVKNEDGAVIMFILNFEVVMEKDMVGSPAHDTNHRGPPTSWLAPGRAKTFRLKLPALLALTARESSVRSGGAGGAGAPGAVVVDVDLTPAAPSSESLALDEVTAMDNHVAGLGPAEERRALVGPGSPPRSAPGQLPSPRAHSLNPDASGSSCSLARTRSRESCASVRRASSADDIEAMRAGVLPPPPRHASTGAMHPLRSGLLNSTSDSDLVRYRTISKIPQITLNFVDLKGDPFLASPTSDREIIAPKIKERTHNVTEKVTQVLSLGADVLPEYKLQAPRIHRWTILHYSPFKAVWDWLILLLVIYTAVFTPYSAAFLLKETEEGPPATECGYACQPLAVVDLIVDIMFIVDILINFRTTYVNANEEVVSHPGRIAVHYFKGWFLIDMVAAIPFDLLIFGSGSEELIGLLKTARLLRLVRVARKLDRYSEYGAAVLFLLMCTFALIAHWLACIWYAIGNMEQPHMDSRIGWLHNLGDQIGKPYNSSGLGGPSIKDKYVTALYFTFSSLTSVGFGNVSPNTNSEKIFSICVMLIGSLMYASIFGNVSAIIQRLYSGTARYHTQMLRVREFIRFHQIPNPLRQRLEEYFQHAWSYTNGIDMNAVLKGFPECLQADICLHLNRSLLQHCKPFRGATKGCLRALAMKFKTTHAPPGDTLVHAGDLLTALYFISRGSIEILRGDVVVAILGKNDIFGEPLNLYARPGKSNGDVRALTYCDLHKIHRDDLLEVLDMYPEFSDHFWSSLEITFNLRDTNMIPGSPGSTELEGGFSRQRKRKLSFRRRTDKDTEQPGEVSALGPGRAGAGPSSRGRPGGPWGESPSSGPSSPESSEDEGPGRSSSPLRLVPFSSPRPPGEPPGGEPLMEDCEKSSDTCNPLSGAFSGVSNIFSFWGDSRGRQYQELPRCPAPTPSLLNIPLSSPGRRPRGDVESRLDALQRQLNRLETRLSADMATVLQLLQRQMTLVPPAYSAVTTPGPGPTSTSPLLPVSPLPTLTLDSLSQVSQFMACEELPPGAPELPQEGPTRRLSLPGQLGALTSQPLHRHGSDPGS

SMILES | hERG current change (%, negative = inhibition) at 10uM
O=C(Nc1ccncc1)c1cccc(S(=O)(=O)N2CCCC2)c1 | -60.7%
CCN(Cc1ccc(OC)c(F)c1)C(=O)c1cc2ccccc2o1 | -24.7%
O=C(NC1CCCCC1)N(Cc1nc2ccccc2c(=O)[nH]1)C1CCCCC1 | 2.79%
CS(=O)(=O)O.OC(CCN1CCCCC1)(c1ccccc1)c1ccccc1 | -36.2%
CCOC(=O)C1CCN(C(=O)COc2ccc(Br)cc2Br)CC1 | -51.8%
COc1ccccc1OCC(=O)NCCc1nc2ccccc2[nH]1 | 2.13%
CCCOc1ccc(C2=CSC3=NCCN23)cc1.Cl | -28.3%
C=CCn1c(COc2ccc(F)cc2)nnc1SCC(=O)N1CC(=O)Nc2ccccc21 | -33%
CNCC1(c2ccccc2)CCCC1.Cl | 15.1%
Cc1ccc(NC(=O)CS(=O)(=O)c2c[nH]c3ccccc23)c(C)c1 | 11.9%
Cc1nn(CC(N)=O)c(=O)c2ccccc12 | 10.6%
CC(C)C(C(=O)NCC1CCCO1)N(Cc1ccccc1)C(=O)CNS(=O)(=O)c1ccccc1 (stereo not drawn) | 18.4%
CC1CC(C)CN(C(=O)CSc2nc(Cc3cccs3)nc3ccccc23)C1 (stereo not drawn) | -13%
CC1CCN(c2nc3c(c(=O)[nH]c(=O)n3C)n2CC(C)CSc2nnnn2-c2ccccc2)CC1 (stereo not drawn) | -57.6%
CCc1ccccc1S(=O)(=O)Cc1ccc(C(=O)NCC2CCCO2)o1 (stereo not drawn) | -23%
O=C(c1ccc(-c2ccccc2)cc1)N1CCN(c2ccccn2)CC1 | -36.4%
O=C(CSc1ccc(-c2cccs2)nn1)NCc1ccccc1Cl | -28.7%
N=c1c(C(=O)NC2CCCCC2)cc2c(=O)n3ccccc3nc2n1Cc1ccccc1 | -69.8%
CC(Cc1ccccc1Sc1ccccc1)N(C)C.O=C(O)/C=C\C(=O)O (stereo not drawn) | -69.5%
Cc1occc1C(=O)N1CCN(Cc2ccccc2)CC1 | -1.16%
CN(C)CCCNc1ccc(-c2cc(Nc3cccc(Cl)c3)ncn2)cn1 | -58.4%
COC(=O)c1ccccc1C(=O)N1CCCC(C(=O)c2ccc(OC)c(OC)c2)C1 (stereo not drawn) | 4.47%
COc1ccccc1NC(=O)CN1CCN(CC(=O)Nc2ccc3c(c2)OCO3)CC1 | -72%

SMILES | hERG current change (%, negative = inhibition) at 10uM
C[C@@H](CN1C2=NC[C@H](C)N2C[C@H]1Cc1ccc(O)cc1)NC(=O)CCC1CCCCC1 | -11.9%
Cc1ccc(C(=O)NC(C)c2ccccc2)cc1Br (stereo not drawn) | -11.8%
O=C(NC1CCCN(Cc2ccc(Cl)cc2)C1)c1cccc(F)c1 (stereo not drawn) | -61.3%
Cc1ccc(CNC(=O)COC(=O)Cn2nc(C)c([N+](=O)[O-])c2C)cc1 | -16.3%
CC(NC(=O)C(C(=O)c1cccc([N+](=O)[O-])c1)n1cc(Cl)ccc1=O)c1ccccc1 (stereo not drawn) | -15%
CC12CCC(=O)N1C(C(=O)N1CCN(S(=O)(=O)c3ccccc3F)CC1)CS2 (stereo not drawn) | -30.1%
Cc1cccc(Nc2nc3c(c(=O)n(C)c(=O)n3C)n2CC(O)CO)c1 (stereo not drawn) | -0.943%
O=c1[nH]c(O)c(N=Nc2ccc(S(=O)(=O)N3CCOCC3)cc2)c(=O)[nH]1 | -4.59%
O=C(CC1SC(N2CCCCC2)=NC1=O)Nc1ccc(C(=O)O)cc1 (stereo not drawn) | 22.1%
CC(=O)N/C(=C\c1ccc(C)o1)C(=O)NCc1ccccc1 | 21.8%
COc1cc(C(CCN2CCCC(C)C2)c2c(OC)cc(OC)c3c(-c4ccccc4)cc(=O)oc23)cc(OC)c1OC (stereo not drawn) | -38.7%
Cc1ccc(C(=O)c2ccccc2C(=O)O)c(O)c1 | 1.4%
Cc1nnc(SCc2nnc(-c3ccccc3Br)o2)n1-c1ccccc1 | -14.6%
COc1ccc(-c2noc(CCC(=O)Nc3cc(OC)ccc3OC)n2)cc1 | -14.7%
COc1ccccc1N1CCN(c2ccnc3cc(Cl)ccc23)CC1 | -43.4%
O=C(CCCn1c(SCC(=O)NCCc2ccccc2)nc2ccccc2c1=O)NCC1CCCO1 (stereo not drawn) | -22.8%
CC(=O)c1cccc(CN2CCCC(C(=O)Nc3cccc(-n4cccn4)c3)C2)c1 (stereo not drawn) | -23.9%
O=C(CN1CCC(NC(=O)c2cccc(F)c2)CC1)Nc1ccc(Br)cc1 | -73%
Cc1ccc(CN2CCCC(CO)(Cc3ccccc3C)C2)s1 (stereo not drawn) | -37.7%
CCN(CC)C(=O)Cn1cc(C(=O)C(=O)N2CCN(c3ccc(OC)cc3)CC2)c2ccccc21 | 16.1%
COC(=O)CNC(=O)CNC(=O)c1nn(-c2ccc(OC)c(OC)c2)c(=O)c2ccccc12 | 18.1%
CN(CCOc1ccccc1)C(=O)C1CCN(C(=O)c2ccc(Cl)cc2)CC1 | -47.9%
O=c1cc(N2CCOCC2)c2ccccc2o1 | -13.9%

SMILES | hERG current change (%, negative = inhibition) at 10uM
CCOC(=O)CSc1nnc(-c2cc(OC)c(OC)c(OC)c2)o1 | 12.1%
Cc1c(NC(=O)COC(=O)C2(c3ccccc3F)CCCC2)c(=O)n(-c2ccccc2)n1C | -1.01%
CC(C)N(C(=O)CSc1nnc(CSc2ncccn2)n1C)C(C)C | 32.8%
O=C(CCC(=O)N1CCCc2ccccc21)N1CCN(S(=O)(=O)c2ccccc2)CC1 | -9.26%
CCOc1ccc(CN(CCO)CCO)cc1[N+](=O)[O-].Cl | -62.9%
COCCCN(C(C)=O)c1nc(-c2ccccc2)cs1 | -23.4%
CCN(CC)C(=O)C1CCC(CNS(=O)(=O)c2cccc3nsnc23)CC1 (stereo not drawn) | 2.47%
COc1ccc(S(=O)(=O)N2CCN(CC(=O)Nc3cc(OC)cc(OC)c3)CC2)cc1 | -0.404%
CN(CC(=O)O/N=C(\N)c1cccc([N+](=O)[O-])c1)S(=O)(=O)c1ccccc1 | -24.4%
CN1N=C(C(=O)N2CCN(c3ccc([N+](=O)[O-])cc3)CC2)CCC1=O | -73%
O=[N+]([O-])c1ccc(N/N=C2/CCCCC2c2ccccn2)c([N+](=O)[O-])c1 (stereo not drawn) | -56.3%
CCc1ccc(CN(C)C(=O)CCc2nnc(CCc3ccccc3OC)o2)nc1 | -1.47%
O=C(O)CSc1ccc2nnc(-c3cccnc3)n2n1 | 12.2%
CCCc1nnc(NC(=O)CCC(=O)NCc2ccccc2OC)s1 | 21.4%
Cc1cc(NC(=O)CSCC(=O)Nc2ccccc2Oc2ccccc2)no1 | -8.79%
CC(C)(C)OC(=O)N1CCC[C@H]1c1nnc(SCc2c(F)cccc2Cl)o1 | 2.16%
COC(=O)c1ccc(Cn2nc(-c3ccc(C)cc3)ccc2=O)cc1 | 23.5%
COc1cccc(CN2C(=O)C(C)N(C(=O)c3ccccc3)c3ccccc32)c1 (stereo not drawn) | -5.44%
COc1ccc(C(=O)OCCN2CCN(C3=NS(=O)(=O)c4ccccc43)CC2)cc1OC | -32.9%
CC(C)C(=O)NNS(=O)(=O)c1ccccc1[N+](=O)[O-] | 3.1%
C/C(=N\OCC(=O)NCC(F)(F)F)c1cc2ccccc2o1 | -1.58%
Cc1ccc(S(=O)(=O)N(C)C)cc1NC(=O)CN1CCN(Cc2ccccc2)CC1.Cl | -24.8%
S=c1[nH]nc(CSCCOc2ccccc2)o1 | 8.24%

SMILES | hERG current change (%, negative = inhibition) at 10uM
CCOC(=O)c1ccc(NC(=S)N(CCCN2CCN(CC)CC2)Cc2ccco2)cc1 | -76.5%
CC(NC(=O)COC(=O)c1cccs1)c1ccccc1 (stereo not drawn) | 23%
CC(=O)Nc1nc(C)c(Oc2ccc(C)cc2)c(=O)[nH]1 | -1.03%
CC(=O)c1ccc(Nc2cc(C)nc3ccc(C)cc23)cc1 | -74.5%
O=C(c1ccccc1)c1ccc(N=Nc2c(O)[nH]c(=O)[nH]c2=O)cc1 | 1.15%
COc1ccccc1N1CCN(CC(C)N(C(=O)C2CCCCC2)c2ccccn2)CC1 (stereo not drawn) | -67.9%
CCC(=O)N1N=C(c2ccc(C)o2)CC1c1ccc(Br)cc1 (stereo not drawn) | -23.4%
CCc1ccc(NC(=O)CSc2nc(=O)n(CCCN3CCOCC3)c3c2CCCC3)cc1 | -54.7%
Oc1c(Br)cc(Br)cc1C=Nc1ccc2c(c1)OCCO2 | 14.9%
COc1ccc(CN2CCCC(N3CCN(c4cccc(Cl)c4)CC3)C2)cc1OC (stereo not drawn) | -54.1%
COc1ccc(C(=O)NNC(=O)CN(C)S(=O)(=O)c2ccc(Cl)cc2)c(OC)c1OC | -49.7%
CCN(CC)CCN(C(=O)c1ccc2c(c1)OCCO2)c1nc2c(Cl)cccc2s1.Cl | -54.7%
O=C(O)c1ccc(NS(=O)(=O)c2ccc(NC(=O)c3ccccc3Cl)cc2)cc1 | 19%
COc1ccccc1N1CCN(C(=O)c2sc3nc(-c4ccccc4)cn3c2C)CC1 | -35%
CN(C)S(=O)(=O)Oc1ccccc1C(=O)Nc1ccc(F)cc1F | 2.34%
Cc1ccc(-c2csc(N3CCN(c4cc5c(cc4Cl)nc(-c4ccncc4)n5CCOCCO)CC3)n2)cc1 | 4.81%
CNC(=O)CSc1nnnn1-c1ccc(C)cc1C | 7.63%
CN1C(=O)c2cccc3c(Br)ccc(c23)C1=O | -16.2%
COc1cc(C(=O)OCC(=O)N2CCOCC2)c([N+](=O)[O-])cc1OC | 14.5%
N=c1c(C(=O)NC2CCCC2)cc2c(=O)n3ccccc3nc2n1Cc1ccccc1 | -78.6%
O=C(OCC(=O)N1CCOCC1)c1ccccc1Cc1ccccc1 | -35.2%
